# High-throughput results: PubChem BioAssay, National Center for Advancing Translational Sciences (NCATS)
# Pf growth 48h: P. falciparum growth inhibition at 48 hours (one generation) | AID 504832 | 310,000 compounds, 5.9% hits | Potency, µM (doses to about 28.7 µM), without a hit: at the top dose activity change, negative = inhibition, hits mostly inhibitors | P. falciparum luciferase growth in erythrocytes, 48 h; note: potency is the fitted concentration of half-maximal effect; % is set by controls: 0 for no effect and ±100 for the full control effect
#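 Cell-based growth assay: transgenic P. falciparum expressing firefly luciferase, cultured in red cells within RPMI 1640 containing 0.5% w/v Albumax, 24 mM bicarbonate and gentamycin. A drop in luciferase activity indicates inhibition.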
# CHX counter: affects cycloheximide protein synthesis inhibition readout, counter-screen | 300,000 compounds, 12% hits | cell reporter, cycloheximide protein synthesis inhibition counterscreen | max response, %; in the data active = max response mostly above about 13%, no sharp cut-off; inactive = mostly below about 14%; note: read at 38.3 µM for the half of the compounds with a filed dose; 0% is about no effect
# Pf growth 96h: P. falciparum growth inhibition at 96 hours. P. falciparum luciferase reporter growth, 96 h. Potency, µM (top dose mostly 28.7 µM), for the others: top-dose activity change, negative = inhibition, actives largely listed as inhibitors. 320,000 compounds, 6.9% hits; note: potency is the fitted concentration of half-maximal effect; % is set by controls: 0 for no effect and ±100 for the full control effect
#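 96 h incubation, 37 C, 5% CO2, of luciferase-reporter P. falciparum-infected RBCs (2% hematocrit, 0.05% parasitemia final) with test compounds; endpoint luminescence.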
# Shiga toxin inh: inhibitors of Shiga toxin in Vero cells; 290,000 compounds, 9.2% hits; AID 2315; inhibition, % at 38.7 µM; Vero cells, Shiga toxin protein synthesis inhibition reporter; in the data active = inhibition mostly above about 28%, no sharp cut-off; inactive = mostly below about 43%; note: 0% is about no effect
# An asterisk follows results filed as active; u = inconclusive; x = not tested or not shown; [ ] = remark or other dose. Compounds with a hit are over-represented: about 21% of the library has one in this group of screens. Unless noted, calls come from the whole dose curve; as a rule, active = well fitted inhibition curve with a large enough effect; inconclusive = small, poorly fitted or top-dose-only effect, or another doubt; inactive = no such curve, though single readings can be large or run the other way.
SMILES,Pf growth 48h,CHX counter,Pf growth 96h,Shiga toxin inh
COc1cnc(-c2ccccn2)nc1NC(C)C,15µM*,9,u,49
Cc1cc(-n2c(C)cc(C(=O)CSc3nnnn3-c3ccc(Cl)cc3)c2C)no1,12µM*,-1,12µM*,-1
CSc1ccc(Cl)c(C(=O)NC2CCCC2)c1,6%,-3,-1%,10
Cc1ccc(/C=C/S(=O)(=O)NCc2ccc(F)cc2)cc1,10µM*,13,u,6
Cc1ccc(C(=O)NCCNS(=O)(=O)c2ccccc2[N+](=O)[O-])cc1,u,3,-1%,x
COc1ccc(CNCc2ccco2)cc1OCc1ccccc1,72%,41*,68%,90*
O=C1OC(/C=C/c2ccccc2)=NC/1=C/C=C/c1ccccc1,18%,-1,30%,-10
NC(=O)CSc1nc2sc(-c3ccccc3)cc2c(=O)n1N,48%,26*,u,34
CSCC[C@H](NC(=O)[C@H](CC(C)C)N(C)C(=O)[C@@H]1CCCN1C(=O)[C@H](Cc1ccccc1)NC(=O)[C@H](Cc1ccccc1)NC(=O)CCC(C)N)C(=O)O (stereo partly specified),x,-6,x,-4
CCOc1cc(C2C(C(=O)c3ccco3)=C(O)C(=O)N2CC2CCCO2)ccc1O (stereo unspecified),9%,-5,31%,-8
Cc1ccc(SCCN2CCC(C(C)(C)C)CCC2=O)cc1 (stereo unspecified),94%,25*,-13%,42*
Cc1cc(NC(=O)c2cc(-c3ccc(C)s3)nc3ccccc23)no1,x,4,12µM*,12
N[C@H]1CCN(O)C1=O,x,15,x,2
CC(=O)Nc1ccc2c(c1)NC(=O)CC2,-1%,-2,-50%[5.75 µM],3
CCCCCCCOC(=O)C1=C(C)Nc2ncnn2C1c1cccs1 (stereo unspecified),10µM*,-2,39%,-17
C#Cc1cccc(Nc2ncnc3cc(OCCOC)c(OCCOC)cc23)c1,13µM*,x,6µM*,x
Cc1onc(-c2c(Cl)cccc2Cl)c1CO/N=C(\C#N)c1c(Cl)cccc1Cl,15µM*,10,u,3
COc1ccc(CC(=O)O/N=C(\N)Cc2cccc3ccccc23)cc1,u,5,12µM*,-9
Nc1cc(-c2cccc([N+](=O)[O-])c2)[nH]n1,13%,16*,56%,2
O=C(c1cc(F)ccc1F)C1CCCN(Cc2cccn2-c2ccccn2)C1 (stereo unspecified),u,-2,u,-7
CCCCN1C=C(C(=O)OC)C(c2ccccc2C(F)(F)F)C(C(=O)OC)=C1,x,-2,0.52µM*,-23
CC(C)N1CCc2c(sc(NC(=O)c3ccc(S(=O)(=O)N4CCc5ccccc54)cc3)c2C(N)=O)C1,4.1µM*,-2,7.4µM*,-11
COc1ccc(C2=NNC(c3cc(Cl)cc4c3OCOC4)C2)c(O)c1 (stereo unspecified),8.3µM*,17*,2%,48
Nn1c(-c2ccccn2)nnc1-c1ccccn1,-5%,32*,u,57*
Cc1cc(N=NC(=O)c2ccccc2)ccc1O,15%,16,16%,20
SMILES,Pf growth 48h,CHX counter,Pf growth 96h,Shiga toxin inh
NCCCC[C@@H](N)C(=O)O,x,1,x,-3
Cc1cc(-c2ccc(F)cc2)nc2cc(C(N)=O)nn12,x,0,u,-4
COc1cccc2c1nc(C)c1cc(C)oc12,67%,36*,-12%,40
O=C(O)c1ccc(Sc2nnc3ccccn23)c([N+](=O)[O-])c1,-17%,1,-3%,26
COC(=O)C(c1ccccc1)N(Cc1cccc(CN(C(C(=O)OC)c2ccccc2)S(C)(=O)=O)c1)S(C)(=O)=O (stereo unspecified),8.3µM*,-3,10µM*,-5
O=C(NCC12CC3CC(CC(C3)C1)C2)c1nn2cccnc2c1Cl,-26%,-1,x,-7
Cc1ccc(C)c(NC(=S)NC(NC(=O)Cc2cccc3ccccc23)C(Cl)(Cl)Cl)c1 (stereo unspecified),x,-5,2.6µM*,-6
COc1ccc(NC(=S)NC(NC(=O)/C=C/c2ccccc2)C(Cl)(Cl)Cl)cc1 (stereo unspecified),u,-3,2.3µM*,-10
